From the supplement of paper PMC10681739

Experiments:
[1] = molecular target: T1, ETS1 (UniProt P14921); assay: ETS1 binding intensity (PBM fluorescence), ETS1 alone (arbitrary fluorescence units); higher = stronger binding; settings: ETS1 concentration 1 nM; RUNX1 concentration 0 nM
T1 sequence: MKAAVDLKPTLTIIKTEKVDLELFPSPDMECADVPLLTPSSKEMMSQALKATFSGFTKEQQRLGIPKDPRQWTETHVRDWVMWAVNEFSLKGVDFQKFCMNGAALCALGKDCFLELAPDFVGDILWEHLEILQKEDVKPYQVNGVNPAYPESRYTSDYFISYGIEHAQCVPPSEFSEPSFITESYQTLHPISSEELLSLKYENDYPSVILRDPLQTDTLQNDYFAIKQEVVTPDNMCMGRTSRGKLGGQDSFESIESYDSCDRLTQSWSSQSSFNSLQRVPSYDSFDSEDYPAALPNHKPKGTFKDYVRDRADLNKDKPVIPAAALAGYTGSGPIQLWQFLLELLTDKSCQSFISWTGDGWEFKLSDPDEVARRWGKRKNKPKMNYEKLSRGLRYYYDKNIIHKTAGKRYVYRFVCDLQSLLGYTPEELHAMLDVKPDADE

[2] = molecular target: RUNX1 (UniProt Q01196); assay: RUNX1 binding intensity (PBM fluorescence), RUNX1 alone (arbitrary fluorescence units); higher = stronger binding; settings: RUNX1 concentration 2 nM; ETS1 concentration 0 nM
RUNX1, sequence (Q01196 whole entry): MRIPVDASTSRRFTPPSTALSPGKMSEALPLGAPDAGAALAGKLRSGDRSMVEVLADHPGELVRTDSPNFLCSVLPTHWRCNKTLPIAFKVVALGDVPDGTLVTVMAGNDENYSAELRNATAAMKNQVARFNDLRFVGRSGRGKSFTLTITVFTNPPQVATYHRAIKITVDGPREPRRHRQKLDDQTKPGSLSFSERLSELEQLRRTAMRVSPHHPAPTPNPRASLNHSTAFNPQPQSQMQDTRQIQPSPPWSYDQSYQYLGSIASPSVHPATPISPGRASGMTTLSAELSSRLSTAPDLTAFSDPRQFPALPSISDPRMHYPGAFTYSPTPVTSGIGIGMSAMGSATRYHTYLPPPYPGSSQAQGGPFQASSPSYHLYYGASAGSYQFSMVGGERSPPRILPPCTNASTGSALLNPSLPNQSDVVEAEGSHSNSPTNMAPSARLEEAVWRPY
Method: (§1)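 Cooperative gcPBM on 36-bp genomic probes with neighbouring ETS1 and RUNX1 sites. Recombinant human RUNX1 (2 nM) was incubated alone or with ETS1 (25 nM) and detected with anti-RUNX1 antibody plus Alexa488 secondary. Values are medians over 4 replicate spots; the RUNX1+ETS1 data were normalised to the RUNX1-only data. The probes sit in constant array flanks that are not printed.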

[3] = molecular target: T1, ETS1; assay: ETS1 binding intensity (PBM fluorescence) in presence of RUNX1, normalised to ETS1-only experiment (arbitrary fluorescence units); higher = stronger binding; settings: ETS1 concentration 1 nM; RUNX1 concentration 25 nM
[4] = molecular target: RUNX1 (UniProt Q01196); assay: RUNX1 binding intensity (PBM fluorescence) in presence of ETS1, normalised to RUNX1-only experiment (arbitrary fluorescence units); higher = stronger binding; settings: RUNX1 concentration 2 nM; ETS1 concentration 25 nM
Method: as §1
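Throughout, for RUNX1 binding intensity (PBM fluorescence) in presence of ETS1, normalised to RUNX1-only experiment: Full-length recombinant human ETS1 or RUNX1 bound to double-stranded 36-bp genomic probes on microarrays, detected by protein-specific primary antibody and Alexa488 secondary, spot fluorescence as median of four replicate spots.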
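Throughout, for RUNX1 binding intensity (PBM fluorescence), RUNX1 alone: Full-length recombinant human RUNX1 bound to double-stranded 36-bp genomic probes on a high-density microarray, scored as Alexa488 fluorescence per spot via anti-RUNX1 antibody, median of four replicate spots.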

Row | Sequence | ETS1 binding intensity [1] | RUNX1 binding intensity [2] | ETS1 binding intensity [3] | RUNX1 binding intensity [4]
1 | ACCTGCACTTCCTCCTCCCTAGACCGCACCCTTCTC | 491 | 2840 | 600 | 4300
2 | CTGAAACAGGAAACAGACAAAGCCACAAGGTTCGCA | 1840 | 746 | 5750 | 1780
3 | CCTTTACTTCCTTTTACTTCTAACCACAGAATTAAA | 444 | 7760 | 1810 | 14200
4 | GCGCCCGGAAGGAAGGCTGGGGTAGGTTGTGGTTTC | 476 | 830 | 2740 | 1140
5 | TTCAGTCCTGGTTTCCTGTGGTTCTAGGATCTTTAT | 903 | 828 | 957 | 1440
6 | ATCTCAACTAGGAAATGTTTTTGTGACCACAAAGGG | 620 | 958 | 2310 | 949
7 | GTTCTTATCCTGTGGCTCGTTTGTGGTTACTGACAT | 425 | 4330 | 741 | 4260
8 | CCTCTGAGGCAGGAAGCTGCGGTGAAGTCTGAAGTT | 3300 | 871 | 11800 | 2070
9 | GCCCCTAAACCGGATGCGGCAGCCACCGCGGACCCC | 9010 | 1290 | 16600 | 3550
10 | CCTCTTGGTTTCCTGTCCCTCACCACAAGAAGCAGT | 625 | 1540 | 1520 | 4520
11 | GACCAGGCGAGAGGATGTGGGTATGAGGGAGGAGCT | 819 | 835 | 1640 | 1090
12 | CCAACGAGCACTTCCGCTTCCCGCAGCTCCAGCGGC | 2400 | 914 | 4270 | 2650
13 | CCCGCCGGAAGGACGCGTCTGCGTCTCTGCGGCGAG | 680 | 688 | 1010 | 955
14 | TTAGGCAGAGCTCATTTCCGCCCACATCAAAAGTAA | 1710 | 867 | 1990 | 1110
15 | TGGTTTCTCACTGGCGGATGTGGGTGGGTCGCCTCC | 4130 | 723 | 6390 | 1100
16 | CTCCTTCCTGATCGGGCAGGAACTAACCACAGGAGG | 1060 | 825 | 2480 | 1130
17 | TCTCTACTTCCCATTATTTCTGTGGTTAATTTCACC | 369 | 10400 | 986 | 13500
18 | TGTGTCACTTCCCTATCTGTTGCGGTTGTTCACTCC | 409 | 1340 | 841 | 2930
19 | GCCCTGACCCACATCCTGCCGCAGCCTGCTTGTCCT | 979 | 1520 | 1350 | 7030
20 | ACACAGGAAGCAAAAGTTAAGCTATAAAACCCGCAA | 571 | 969 | 765 | 1240

Row | Sequence | ETS1 binding intensity [1] | RUNX1 binding intensity [2] | ETS1 binding intensity [3] | RUNX1 binding intensity [4]
21 | ACAACCCGGAAGTTGGCGCAGCGCGGTTGCCAATGG | 4350 | 671 | 4910 | 1300
22 | CACTTCCGGGTCGTCAGCTCAGTTCTGCGGTTTCTG | 1030 | 4240 | 5740 | 12800
23 | CCCACCCTCGCCGGAAGCCGAGCGGTTTCTACATCA | 2120 | 1110 | 3600 | 1540
24 | GTTGCCCCACTTCCTGCCAGTGGTTTTTGGTTGGCC | 2660 | 944 | 4220 | 4040
25 | CCGCCGCGACACTTCCGGCGGCCACCACAGGGTATT | 2700 | 727 | 3020 | 2500
26 | GAAGTCACATCCTGTCTGTTGCGGCAGGGCACAGAG | 1470 | 756 | 1520 | 1750
27 | AATGCAGCATTTCCTCTCCAGTTCACCACAGGCCCC | 590 | 1490 | 634 | 2420
28 | CCAGCAAAGGAAGCTTGGTCAACCACAGCAGCCTGT | 393 | 850 | 463 | 891
29 | AAACCAGAGAGGAAGTGGCACCACATGGCCAGACTG | 2030 | 755 | 2150 | 1140
30 | GCTGCCGGAAAAGGCGCCGAGGTAACCGCCTCACTT | 479 | 903 | 496 | 1020
31 | GAACTTCCGGGACCACGTGACGTAGAACCACAACAA | 587 | 815 | 1100 | 1690
32 | TCATAAGGAAGTGGAGTGTAGTAACCACAGGCCCCG | 417 | 829 | 1100 | 1340
33 | GGCTTCCGCCGCCACCACTGCCCCTCAACCGCCACG | 518 | 1110 | 601 | 2040
34 | TCGGAGACGGCGAAAGGAAACCGCAAGGAGGCCACC | 642 | 4180 | 2820 | 9290
35 | CTTTGCTGCCGCCTTCCTGTGCGGGGCCGTGGCGGC | 493 | 720 | 389 | 1020
36 | CCTGACTTCCTCCTCCCCCTCCCGCCACAATTCCGC | 1240 | 1620 | 1620 | 2880
37 | CGTACGCGCACTTCCGGTCTTTGTGGCTTGCAGCTC | 18000 | 853 | 34400 | 2610
38 | ACCGGGTGCTGAGGAGGAAGTGGTTGCTATAACCCC | 2350 | 741 | 3420 | 1120
39 | AGCACTTCCGTTTGGGCAGGGCTGCGGGCCGGAGGG | 911 | 746 | 831 | 2130
